Data taken from the supplement of paper PMC10849652.
The full data set covers some 7,900 targets. This sample favours those with a hit. About 0.6% of all pairs of compound and target were hits.

compound: Cc1cccc(CC(=O)N2CCc3c2ccc(-c2cn(C)c4ncnc(N)c24)c3F)n1; assay: log2 fold change, soluble protein after heating vs DMSO (PISA); higher = thermal stabilisation; K562 cells, 10 uM, 30 min; active = over 0.2 and 3.5 SD of the protein, either way, in both replicates (recomputed)
Outline: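 K562 cells at 2×10^6 cells/mL were given 10 μM compound for 30 min. Aliquots then went through 3 min of heating across 48°C-58°C, were pooled, and were extracted in PBS with 0.5% NP-40 at 4°C, and the supernatant after 21,000xg for 90 min was quantified by TMTpro 16plex LC-MS/MS with channel sums equalised. Thermal stability relative to control samples, from duplicates, is given as log2 fold change.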

UniProt Q9UKU0, sequence (Q9UKU0 whole entry, looked up): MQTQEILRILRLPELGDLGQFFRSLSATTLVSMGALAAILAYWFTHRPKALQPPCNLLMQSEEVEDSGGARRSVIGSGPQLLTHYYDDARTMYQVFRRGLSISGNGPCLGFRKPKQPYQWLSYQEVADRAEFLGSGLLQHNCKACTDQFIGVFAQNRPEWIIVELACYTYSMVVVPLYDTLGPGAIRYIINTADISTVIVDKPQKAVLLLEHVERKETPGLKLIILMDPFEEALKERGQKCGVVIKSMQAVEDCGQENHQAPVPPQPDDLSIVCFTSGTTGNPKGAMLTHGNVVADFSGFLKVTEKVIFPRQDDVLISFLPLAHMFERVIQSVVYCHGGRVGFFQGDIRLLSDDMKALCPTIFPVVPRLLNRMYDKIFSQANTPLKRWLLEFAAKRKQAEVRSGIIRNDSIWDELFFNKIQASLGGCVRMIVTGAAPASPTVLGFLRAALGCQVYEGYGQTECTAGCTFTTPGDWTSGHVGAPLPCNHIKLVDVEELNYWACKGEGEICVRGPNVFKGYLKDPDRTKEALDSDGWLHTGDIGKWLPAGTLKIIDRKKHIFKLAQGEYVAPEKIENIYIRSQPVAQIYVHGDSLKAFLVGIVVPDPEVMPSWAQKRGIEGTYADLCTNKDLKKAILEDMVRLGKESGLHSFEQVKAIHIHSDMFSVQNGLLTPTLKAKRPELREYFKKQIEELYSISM
UniProt Q9NWB6, sequence (Q9NWB6 whole entry, looked up): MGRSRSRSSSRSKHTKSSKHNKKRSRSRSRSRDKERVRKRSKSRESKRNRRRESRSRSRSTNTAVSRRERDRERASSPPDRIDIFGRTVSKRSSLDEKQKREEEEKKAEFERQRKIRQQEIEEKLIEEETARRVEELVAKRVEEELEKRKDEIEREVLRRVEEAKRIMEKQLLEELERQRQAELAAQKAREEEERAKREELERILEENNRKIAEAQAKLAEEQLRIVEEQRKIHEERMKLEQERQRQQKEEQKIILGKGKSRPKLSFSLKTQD
UniProt Q96BI3, sequence (Q96BI3 whole entry, looked up): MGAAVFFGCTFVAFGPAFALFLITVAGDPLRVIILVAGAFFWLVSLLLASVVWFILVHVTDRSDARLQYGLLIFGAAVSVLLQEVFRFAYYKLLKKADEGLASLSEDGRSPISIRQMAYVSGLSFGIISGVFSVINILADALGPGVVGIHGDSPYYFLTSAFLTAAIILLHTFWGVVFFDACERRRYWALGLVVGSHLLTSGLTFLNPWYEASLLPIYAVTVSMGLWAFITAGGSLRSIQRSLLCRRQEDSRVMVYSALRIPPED
UniProt P24666, sequence (P24666 whole entry, looked up): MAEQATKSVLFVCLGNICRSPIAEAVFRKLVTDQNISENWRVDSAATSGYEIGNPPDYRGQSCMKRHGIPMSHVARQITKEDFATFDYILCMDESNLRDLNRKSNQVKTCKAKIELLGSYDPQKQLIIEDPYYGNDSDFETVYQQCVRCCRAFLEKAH
UniProt O75882, sequence (O75882 whole entry, looked up): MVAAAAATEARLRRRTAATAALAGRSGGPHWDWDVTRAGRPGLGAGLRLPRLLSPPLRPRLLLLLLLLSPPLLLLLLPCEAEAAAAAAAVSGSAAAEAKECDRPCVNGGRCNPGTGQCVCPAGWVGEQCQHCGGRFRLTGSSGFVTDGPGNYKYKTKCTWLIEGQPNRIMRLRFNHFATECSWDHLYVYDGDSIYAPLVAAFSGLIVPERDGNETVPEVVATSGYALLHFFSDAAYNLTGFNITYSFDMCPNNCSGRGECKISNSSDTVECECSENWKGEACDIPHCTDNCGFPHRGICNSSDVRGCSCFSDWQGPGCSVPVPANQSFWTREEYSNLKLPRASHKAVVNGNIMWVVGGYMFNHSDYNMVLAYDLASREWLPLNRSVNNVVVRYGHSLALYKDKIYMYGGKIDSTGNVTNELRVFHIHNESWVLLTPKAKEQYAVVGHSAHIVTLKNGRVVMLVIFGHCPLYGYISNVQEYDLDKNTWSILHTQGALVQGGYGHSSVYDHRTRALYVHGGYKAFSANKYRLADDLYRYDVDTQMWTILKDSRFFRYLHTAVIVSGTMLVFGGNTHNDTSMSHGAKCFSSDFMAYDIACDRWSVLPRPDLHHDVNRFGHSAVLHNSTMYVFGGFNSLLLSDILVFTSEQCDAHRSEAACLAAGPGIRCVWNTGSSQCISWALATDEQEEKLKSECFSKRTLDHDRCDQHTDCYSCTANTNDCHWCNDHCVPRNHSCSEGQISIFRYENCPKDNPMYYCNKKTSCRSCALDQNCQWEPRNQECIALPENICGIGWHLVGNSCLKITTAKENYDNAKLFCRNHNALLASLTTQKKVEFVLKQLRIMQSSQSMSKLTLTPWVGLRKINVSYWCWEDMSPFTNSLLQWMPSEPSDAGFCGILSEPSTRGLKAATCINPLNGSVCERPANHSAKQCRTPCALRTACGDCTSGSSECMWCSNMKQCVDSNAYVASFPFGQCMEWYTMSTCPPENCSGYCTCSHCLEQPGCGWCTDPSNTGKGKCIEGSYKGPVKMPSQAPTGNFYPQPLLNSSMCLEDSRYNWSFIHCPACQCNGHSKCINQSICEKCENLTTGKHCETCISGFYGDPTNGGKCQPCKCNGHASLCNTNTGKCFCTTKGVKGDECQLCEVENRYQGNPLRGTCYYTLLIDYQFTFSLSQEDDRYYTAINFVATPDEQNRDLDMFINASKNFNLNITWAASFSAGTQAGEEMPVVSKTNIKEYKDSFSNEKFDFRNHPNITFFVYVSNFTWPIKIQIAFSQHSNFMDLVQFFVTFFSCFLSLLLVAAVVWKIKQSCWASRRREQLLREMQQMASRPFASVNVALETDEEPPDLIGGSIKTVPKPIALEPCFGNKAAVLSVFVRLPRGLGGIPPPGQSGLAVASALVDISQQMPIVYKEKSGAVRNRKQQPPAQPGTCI
UniProt Q96CW1, sequence (Q96CW1 whole entry, looked up): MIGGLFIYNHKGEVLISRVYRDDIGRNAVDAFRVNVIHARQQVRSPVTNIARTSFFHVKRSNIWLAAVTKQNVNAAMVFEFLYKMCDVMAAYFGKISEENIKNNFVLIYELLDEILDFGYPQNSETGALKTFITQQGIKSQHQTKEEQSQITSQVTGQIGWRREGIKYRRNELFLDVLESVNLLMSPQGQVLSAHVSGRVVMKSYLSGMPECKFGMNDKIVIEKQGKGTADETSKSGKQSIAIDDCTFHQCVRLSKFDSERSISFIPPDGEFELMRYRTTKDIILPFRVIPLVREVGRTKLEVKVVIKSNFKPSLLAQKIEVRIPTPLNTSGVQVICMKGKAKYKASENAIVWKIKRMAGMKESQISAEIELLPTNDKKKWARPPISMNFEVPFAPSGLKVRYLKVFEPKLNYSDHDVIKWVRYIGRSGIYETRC
UniProt O00244, sequence (O00244 whole entry, looked up): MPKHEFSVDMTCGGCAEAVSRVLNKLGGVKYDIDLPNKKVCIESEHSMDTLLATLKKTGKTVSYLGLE
UniProt Q9Y679, sequence (Q9Y679 whole entry, looked up): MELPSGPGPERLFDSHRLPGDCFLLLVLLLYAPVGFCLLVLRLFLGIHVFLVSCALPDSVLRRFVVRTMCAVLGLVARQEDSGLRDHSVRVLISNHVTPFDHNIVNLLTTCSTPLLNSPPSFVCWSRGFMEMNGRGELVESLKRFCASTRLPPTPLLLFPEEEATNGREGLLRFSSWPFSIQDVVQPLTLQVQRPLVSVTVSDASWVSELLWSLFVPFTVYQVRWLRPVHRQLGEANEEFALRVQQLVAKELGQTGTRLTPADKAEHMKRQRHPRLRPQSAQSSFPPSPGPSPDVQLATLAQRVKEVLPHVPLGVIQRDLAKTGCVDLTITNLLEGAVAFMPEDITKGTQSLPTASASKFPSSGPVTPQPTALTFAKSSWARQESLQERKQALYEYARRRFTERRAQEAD
UniProt Q15059, sequence (Q15059 whole entry, looked up): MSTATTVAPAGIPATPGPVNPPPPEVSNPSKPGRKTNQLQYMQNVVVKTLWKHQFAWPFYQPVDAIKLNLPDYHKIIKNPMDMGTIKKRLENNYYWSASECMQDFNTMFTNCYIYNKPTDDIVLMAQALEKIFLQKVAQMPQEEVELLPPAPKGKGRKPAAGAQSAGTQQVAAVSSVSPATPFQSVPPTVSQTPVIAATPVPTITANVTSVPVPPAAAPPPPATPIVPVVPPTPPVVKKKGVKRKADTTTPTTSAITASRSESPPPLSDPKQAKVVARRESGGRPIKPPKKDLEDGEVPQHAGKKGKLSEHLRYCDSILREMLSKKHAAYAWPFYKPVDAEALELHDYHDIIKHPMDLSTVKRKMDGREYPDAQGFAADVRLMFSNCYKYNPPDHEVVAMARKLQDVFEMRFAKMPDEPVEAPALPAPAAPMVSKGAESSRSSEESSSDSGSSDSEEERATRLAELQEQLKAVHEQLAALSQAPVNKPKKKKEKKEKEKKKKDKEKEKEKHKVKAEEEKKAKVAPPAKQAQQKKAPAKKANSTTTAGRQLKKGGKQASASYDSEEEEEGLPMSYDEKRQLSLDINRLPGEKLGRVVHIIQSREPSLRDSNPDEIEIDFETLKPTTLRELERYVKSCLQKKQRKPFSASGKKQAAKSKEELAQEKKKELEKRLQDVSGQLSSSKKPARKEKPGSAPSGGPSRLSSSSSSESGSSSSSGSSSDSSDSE
UniProt P54922, sequence (P54922 whole entry, looked up): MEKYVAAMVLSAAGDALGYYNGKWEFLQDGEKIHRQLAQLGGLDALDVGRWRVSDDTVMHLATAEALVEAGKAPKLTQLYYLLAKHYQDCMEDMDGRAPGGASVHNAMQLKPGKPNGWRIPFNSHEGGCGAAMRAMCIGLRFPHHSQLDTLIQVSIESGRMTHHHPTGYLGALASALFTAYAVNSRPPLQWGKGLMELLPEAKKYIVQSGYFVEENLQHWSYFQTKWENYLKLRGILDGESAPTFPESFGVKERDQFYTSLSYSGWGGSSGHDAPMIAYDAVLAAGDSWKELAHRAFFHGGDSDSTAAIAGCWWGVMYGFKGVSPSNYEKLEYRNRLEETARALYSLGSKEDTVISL

log2 fold change, inactive:
BSCL2 isoform 4 (UniProt Q96G97) -0.041
ARL3 (UniProt P36405) -0.029
ABCA4 (UniProt P78363) -0.149
AFDN isoform 5 (UniProt P55196) 0.035
AP2M1 (UniProt Q96CW1) -0.012
ASB6 (UniProt Q9NWX5) 0.014
ATOX1 (UniProt O00244) 0.043
ADPRH (UniProt P54922) -0.29
ADAMTS5 (UniProt Q9UNA0) -0.066
AASDH (UniProt Q4L235) -0.008
ATP7B (UniProt P35670) -0.032
ATRN (UniProt O75882) 0.004
BRD3 (UniProt Q15059) -0.002
ACP1 (UniProt P24666) 0.013
BRIP1 (UniProt Q9BX63) -0.011
ATXN3 isoform 1 (UniProt P54252) 0.021
ARRDC1 (UniProt Q8N5I2) -0.035
ACTBL2 (UniProt Q562R1) -0.124
ADAM15 (UniProt Q13444) 0.003
AIP (UniProt O00170) 0.02
ARHGAP25 isoform 4 (UniProt P42331) -0.089
ABHD11 (UniProt Q8NFV4) 0.175
ATF1 (UniProt P18846) 0.018
ARFIP1 isoform 2 (UniProt P53367) -0.195
ACSL6 isoform 1 (UniProt Q9UKU0) 0.057
ARGLU1 (UniProt Q9NWB6) -0.058
BCLAF1 (UniProt Q9NYF8) 0.059
B4GALNT1 (UniProt Q00973) -0.042
ARFGAP1 (UniProt Q8N6T3) -0.009
ANK2 (UniProt Q01484) -0.034
ACTR1B (UniProt P42025) -0.221
AMD1 (UniProt P17707) -0.141
APOH (UniProt P02749) 0.083
APH1A (UniProt Q96BI3) -0.06
AUP1 (UniProt Q9Y679) 0.11

log2 fold change, active:
ALG14 (UniProt Q96F25) 0.461
